# Measured values published in PubChem BioAssay (NCATS).
# Inconclusive results are not listed. A call without a number means that no potency is given here. Calls of active or inactive are those of the source. The call rests on the fitted dose curve; in most records, active means well fitted cell-killing curve with a large enough effect; inconclusive means small, poorly fitted or top-dose-only effect; inactive means flat fitted curve, though single readings scatter.
# Test: Cell Viability - LYMP2-011 (AID 969); further: nearly all actives have a fitted effect of over 60% in size
# Conditions: LYMP2-011 lymphoblastoid cells viability; series mostly up to 92.2 µM
# Text: NIH Chemical Genomics Center [NCGC]
# NIH Molecular Libraries Screening Centers Network [MLSCN]
# National Institutes of Environmental Health Sciences [NIEHS]
# National Toxicology Program [NTP]
# We have developed a 1536-well cell-based assay for quantitative high throughput screening (qHTS) against a number of cell lines to determine in vitro cytotoxicity of small molecules. This particular assay uses a human lymphoblastoid cell line (LYMP2-011) purchased from Coriell Institute for Medical Research.
# NCGC Assay Protocol Summary:
# The CellTiter-Glo luminescent cell viability assay (Promega) is a homogeneous method to measure the number of viable cells in culture. The end point readout of this assay is based on quantitation of intracellular ATP, an indicator of metabolic activity, using the luciferase reaction. Luciferase catalyzes the oxidation of beetle Luciferin to oxyluciferin and light in the presence of ATP. The luminescent signal is proportional to amount of ATP present.
# Using the CellTiter-Glo luminescent cell viability assay, the amount of cellular ATP was measured in the lymphoblastoid cell line with complete culture medium following compound treatment for 24 hours. The assay was performed in opaque white Kalypsys 1536-well plates. In the screen, tetraoctylammonium bromide was used as positive control. Library compounds were measured for their ability to cause acute toxicity in the cell line, as reflected by a decrease in intracellular ATP levels, in a concentration-dependent manner. […] AC50 values were determined from concentration-response data modeled with the standard Hill equation.
# qHTS protocol for CellTiter Glo lymphoblastoid cellular assay
# [Step] [Parameter] [Value] [Description]
# 1. Reagent; 5 uL; 2500 lymphoblastoid cells/well
# 2. Time; 5 hr; 37 C incubation
# 4. Controls; 23 nL; Tetraoctylammonium bromide 6.4pM to 92 uM
# 5. Time; 24 hr; 37 C incubation
# 6. Reagent; 5 uL; CellTiter Glo reagent
# 7. Time; 30 min; Room Temperature
# 8. Detection; Luminescence; Viewlux plate reader
# Keywords: cell viability, cytotoxicity, lymphoblastoid cell line, luminescence, NTPHTS, NTPHTS_NCGC, NIEHS, DSSTox, MLSMR, MLSCN, NIH Roadmap, qHTS, NCGC
# Potency means the concentration at half of the fitted maximal effect.
row,SMILES,Potency
1,Clc1nc(Cl)nc(Nc2ccccc2Cl)n1,inactive
2,C=CC(C)=O,inactive
3,CNC(=O)O/N=C/C(C)(C)SC,inactive
4,CC(Cl)Cl,inactive
5,CN=C=S,inactive
6,O=NN(c1ccccc1)c1ccccc1,inactive
7,N#CCCCl,inactive
8,O=C(O)COc1ccc(Cl)cc1Cl,inactive
9,CCCCOC(=O)c1ccccc1C(=O)OCCCC,inactive
10,[O-][Br+2]([O-])O,inactive
11,CCOCN(C(=O)CCl)c1c(C)cccc1CC,50.1 µM (active)
12,CCSC(=O)Cl,inactive
13,O=C=NC1CCCCC1,inactive
14,CCOP(=S)(OCC)SCSC(C)(C)C,inactive
15,CCN(CC)c1ccccc1,inactive
16,COC(=O)NC(=S)Nc1ccccc1NC(=S)NC(=O)OC,inactive
17,S=C=Nc1cccc2ccccc12,inactive
18,O=[N+]([O-])c1ccc(Cl)c(Cl)c1,inactive
19,Nc1c(Cl)c(Cl)nc(C(=O)O)c1Cl,inactive
20,CCCC(=O)Cl,inactive

row,SMILES,Potency
1,CC(C)(c1ccccc1)c1ccc(O)cc1,inactive
2,BrCCBr,inactive
3,Cc1ccc([N+](=O)[O-])cc1C,inactive
4,C1CCC2CCCCC2C1 (stereo not given),inactive
5,CC(C)(C)OO,inactive
6,CCCOC(=O)c1ccccc1C(=O)OCCC,inactive
7,CCOc1ccc(N)cc1,inactive
8,CCCCCCCC(=O)Cl,inactive
9,COP(=S)(OC)Oc1ccc([N+](=O)[O-])cc1,inactive
10,C=CCOC(C)=O,inactive
11,O=C1C(Cl)=C(Cl)C(=O)C(Cl)=C1Cl,25.1 µM (active)
12,CCCCCCCCCc1ccc(O)cc1,inactive
13,CCNc1nc(Cl)nc(NC(C)C)n1,inactive
14,O=S1OCC2C(CO1)C1(Cl)C(Cl)=C(Cl)C2(Cl)C1(Cl)Cl (stereo not given),inactive
15,C[C@H]1CCCC(=O)CCC/C=C/c2cc(O)cc(O)c2C(=O)O1,inactive
16,ClCBr,inactive
17,CCCSC(=O)Cl,inactive
18,CC(=O)[O-].CC(=O)[O-].O.O.O.[Pb+2],inactive
19,C=C(C)C#N,inactive
20,C/C=C/c1ccc2c(c1)OCO2,inactive
